Results filed as inconclusive are left out. Activity calls are given as the source filed them. Calls follow the shape of the dose curve; as a rule, active = well fitted inhibition curve with a large enough effect; inconclusive = small, poorly fitted or top-dose-only effect; inactive = flat fitted curve, though single readings scatter.
biological target: Ferritin light chain (Equus caballus) (UniProt P02791); assay: Confirmation Assay for Identification of Novel General Anesthetics; conditions: apoferritin 1-aminoanthracene fluorescence displacement; also: nearly all actives have a fitted effect of over 40% in size
Sequence (P02791 2-175 limits assumed): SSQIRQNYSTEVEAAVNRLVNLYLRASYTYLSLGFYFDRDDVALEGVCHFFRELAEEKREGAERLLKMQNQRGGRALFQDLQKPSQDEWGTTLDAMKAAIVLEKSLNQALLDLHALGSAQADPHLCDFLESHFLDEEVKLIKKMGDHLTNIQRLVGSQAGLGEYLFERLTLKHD
In short: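 Horse apoferritin (10 uM) pre-loaded with 1-AMA (50% saturated, PBS) exposed to compounds 10 min at room temperature; loss of 1-AMA fluorescence (380/535 nm) scaled between free and bound ligand, curves fitted with Hill equation.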
Potency is read from the fitted curve at half-maximal effect.

Potency, active:
O=C(CO/N=C/c1ccc(OC(F)F)cc1)NC1CCCCCC1 11.2 µM
CCCC(C)NS(=O)(=O)c1ccc(OC)c(C)c1 (centres undefined) 20 µM
Cc1ccc(C2=NN(CC(=O)NCCc3ccccc3)C(=O)CC2)cc1 5.19 µM
O=C1CC(C2CCCO2)C(=O)N1c1cccc(Cl)c1 (centres undefined) 14.1 µM
Nc1ccc2nc(SCc3cccc(F)c3)sc2c1 28.2 µM
O=C(NC1CCCCCC1)C(=S)NCc1ccccc1 11.2 µM
Cc1csc(OCC(=O)Nc2ccc(C)c(C)c2)n1 17.8 µM
CC1CCN(c2nc(-c3ccncc3)nc3ccccc23)CC1 39.8 µM
CC1CCCC(C)N1C(=O)COc1ccccc1F (centres undefined) 17.8 µM
Cc1cnc(C(=O)OCC(=O)NC23CC4CC(CC(C4)C2)C3)cn1 14.1 µM
O=C(CCc1ccccc1)NC(=S)Nc1ccccc1[N+](=O)[O-] 15.8 µM
Cc1ccccc1Cn1c(C)cc(C)c(C#N)c1=O 15.8 µM
O=C(NC1CCCCCCC1)c1cc(COc2ccc3ncccc3c2)on1 12.6 µM
O=C(CSc1ccccn1)N1CCc2ccccc21 8.91 µM
Cc1cc(NS(=O)(=O)N(C)C)ccc1C(C)C 20 µM
c1cnc(NC2C3CC4CC(C3)CC2C4)nc1 (centres undefined) 6.31 µM
Nc1cc(C(F)(F)F)ccc1Nc1ccccc1 25.1 µM
Oc1ccc(NCc2cccc(OCc3ccccc3)c2)cc1 15.8 µM
O=C(Nc1cccc(F)c1)N1CCCCCC1 12.6 µM
O=C(Cn1nc(-c2ccccc2)ccc1=O)NCc1ccc(F)cc1 6.31 µM
NCCOc1ccc(C2CCCCC2)cc1 7.94 µM
O=S1(=O)CCOCCCN1Cc1ccccc1Br 12.6 µM
CC1(C)CC(=O)N(Cc2ccccc2)C(=O)C1 8.91 µM
N#CCc1ccc(Oc2ncc(C(F)(F)F)cc2Cl)cc1 17.8 µM
Oc1cccc(Oc2ncc(C(F)(F)F)cc2Cl)c1 7.94 µM
O=C(CSCCO)Nc1ccc(C2CCCCC2)cc1 20 µM
O=C(CN1N=C(c2ccc(Cl)cc2)CCC1=O)NCc1ccc(F)cc1 5.82 µM
Cc1ncsc1CCOC(=O)C12CC3CC(CC(C3)C1)C2 15.8 µM
O=C(COc1ccc(F)c(Cl)c1)N1CCCCCCC1 35.5 µM
COc1ccc(C2=Nn3c(nnc3-c3ccc(OC)cc3)SC2)cc1 22.4 µM
Cc1ccccc1OCC(=O)N1CCCCCCC1 7.94 µM
Cc1sc2ncn(CC(=O)NCc3ccco3)c(=O)c2c1-c1ccccc1 28.2 µM
O=C(CC1SCCNC1=O)Nc1ccc(Cl)c(Cl)c1 (centres undefined) 20 µM
O=C(NC1C2CC3CC(C2)CC1C3)c1ccc2c(c1)OCO2 (centres undefined) 28.2 µM
O=C(Nc1nccs1)c1csc2c1CCCC2 8.91 µM
Cc1ccc(NC(C)c2cc(Cl)ccc2O)cc1 (centres undefined) 17.8 µM
Cc1ccc(O)c(N=Nc2ccccc2)n1 22.4 µM
O=C(CCC(=O)c1ccc(Cl)cc1)OCC(=O)c1ccccc1 17.8 µM
COc1ccc(Cc2nnc(NC(=O)c3ccccc3F)s2)cc1 25.1 µM
